Assay results reported in the supplement of paper PMC10338343.
± gives the standard deviation. In all, about 6,200 sequences were measured (“pre-steady-state target cleavage rate”: median about 0.29, highest 2% from about 2 on). This is one part of a sample in which the highest values are shown more often than they occur.

Each sequence was assayed on MIWI (PIWIL1) piRISC loaded with piRNA #1 (30 nt) (assay: pre-steady-state target cleavage rate (min^-1); MIWI and MILI are mouse PIWI proteins and EfPiwi is from a freshwater sponge; tags in brackets are library labels; higher = faster piRNA-guided slicing of the target). Conditions: guide: piRNA #1 5'p-UGAGGUAGUAGGUUGUAUAGUAUCCAGAGG; auxiliary factor: 500 nM mouse GTSF1.
Procedure: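 Cleave-'n-Seq: a library of target RNAs (target site embedded in constant flanks, ACAGCATTCCGCGTTAGTGATATCCG... 5' flank; DNA-blocked outside the site) at 0.1 nM was incubated with 1 nM active mouse MILI or MIWI piRISC (synthetic 5'-monophosphorylated piRNA guide) with or without 500 nM mouse GTSF1 at 33 °C for 1 min to 16 h. Uncleaved targets were sequenced and normalised to non-target controls, and the pooled three trials were fitted to a burst-and-steady-state model to give the pre-steady-state cleavage rate (min^-1; k3 is constrained to at most 1e-4). Sequence is the target site only; target names encode pairing extent (gX:gY) and contiguous / 1-mismatch / 2-mismatch / bulge geometry. Fits with R² ≤ 0 are excluded.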
With GGUCUGGAUACUAUGCAACCUACUACCUCA the “pre-steady-state target cleavage rate” value was 1.73 ± 0.12. With GGAGAGGAUUCUAUACAACCUACUACCACA the “pre-steady-state target cleavage rate” value was 0.665 ± 0.047. For GGACUGGAAACUAUACAACCUACUACCUCA, the “pre-steady-state target cleavage rate” value was 1.44 ± 0.097. With GCUCUGCAUACUAUACAACCUACAACCUCA the “pre-steady-state target cleavage rate” value was 1.37 ± 0.12. With GCUCUGGAUACUAAACAACCUACAACCUCA the “pre-steady-state target cleavage rate” value was 1.23 ± 0.089. With CCUCUGGUUACUAUACAACCUACUAGCUCA the “pre-steady-state target cleavage rate” value was 0.705 ± 0.055. With GGAGACCUAAGUAUUCAACCUACUACCUCA the “pre-steady-state target cleavage rate” value was 0.00289 ± 0.0023. In the case of GCUGUGGUUACUAUACAACCUACUACCUCA, the “pre-steady-state target cleavage rate” value is reported as 2 ± 0.13. In the case of GGACUGCUUACUAUACAACCUACUACCUCA, the “pre-steady-state target cleavage rate” value is reported as 1.54 ± 0.14. GGACUGGAAACUAUAGAACCUACUACCUCA was tested, and the “pre-steady-state target cleavage rate” value was 1.13 ± 0.08. For GGUCUGGUUUCUAUACAACCUACUACCUCA, the “pre-steady-state target cleavage rate” value was 1.8 ± 0.12. GGUCUGGUUACUAUACAACCUACUACCUCA was tested, and the “pre-steady-state target cleavage rate” value was 1.87 ± 0.11. With CCUCUGCAUACUAUUCAACCUACUACCUCA the “pre-steady-state target cleavage rate” value was 2.21 ± 0.14. For GAUCUGGAUACUAUACAACCUACUACCUCA, the “pre-steady-state target cleavage rate” value was 1.91 ± 0.097. With GGUCUGGCUACUAUACAACCUACUACCUCA the “pre-steady-state target cleavage rate” value was 1.99 ± 0.11. GGAGACCUAUCUAUACAACCUACUACCUGA was tested, and the “pre-steady-state target cleavage rate” value was 0.516 ± 0.057. In the case of GGACUGGCAUACUAUACAACCUACUACCUCA, the “pre-steady-state target cleavage rate” value is reported as 1.68 ± 0.12. For GGAGUGGAUACUAUACAACCUACGUACCUCA, the “pre-steady-state target cleavage rate” value was 0.712 ± 0.076. In the case of GCACUGGAUACUAUACAACCAACUACCUCA, the “pre-steady-state target cleavage rate” value is reported as 0.167 ± 0.017. For GGUCUGGCAUACUAUACAACCUACUACCUCA, the “pre-steady-state target cleavage rate” value was 1.86 ± 0.12. CCUCUGGAUACUAUACAACCUCACUACCUCA was tested, and the “pre-steady-state target cleavage rate” value was 0.0086 ± 0.0033. For GGACAGGAUACUAAACAACCUACUACCUCA, the “pre-steady-state target cleavage rate” value was 1.64 ± 0.11. CCUCUGGAUAUAUACAACCUACUACCUCA was tested, and the “pre-steady-state target cleavage rate” value was 1.9 ± 0.12. In the case of GGCCUGGAUACUAUACAACCUACUACCUCA, the “pre-steady-state target cleavage rate” value is reported as 1.74 ± 0.098. For GGUCUGGAUACUAUUCAACCUACUACCACA, the “pre-steady-state target cleavage rate” value was 0.506 ± 0.045. With GCACUGGAAACUAUACAACCUACUACCUCA the “pre-steady-state target cleavage rate” value was 1.82 ± 0.089. With GCUCUGUGAUACUAUACAACCUACUACCUCA the “pre-steady-state target cleavage rate” value was 1.81 ± 0.11. For GGAGUGGAUACUAUACUACCUACUACCUGA, the “pre-steady-state target cleavage rate” value was 0.329 ± 0.052. For CCUCUGCAUACUAUACAACCUACUACCACA, the “pre-steady-state target cleavage rate” value was 2.37 ± 0.19. In the case of CCUGCUGGAUACUAUACAACCUACUACCUCA, the “pre-steady-state target cleavage rate” value is reported as 2.06 ± 0.12. With GGAGUGGUUACUAUACAACGUACUACCUCA the “pre-steady-state target cleavage rate” value was 0.386 ± 0.027. With CCUCUGGAUACUAUACAACCUACUACCCUCA the “pre-steady-state target cleavage rate” value was 1.38 ± 0.097. CCUCAUGGAUACUAUACAACCUACUACCUCA was tested, and the “pre-steady-state target cleavage rate” value was 2.31 ± 0.13. GCUCUGGAUACUAUUCAACCUACAACCUCA was tested, and the “pre-steady-state target cleavage rate” value was 1.3 ± 0.099. With GGACAGGUUACUAUACAACCUACUACCUCA the “pre-steady-state target cleavage rate” value was 1.9 ± 0.14. For GGACUGGAUACUAUACAACCUACGUACCUCA, the “pre-steady-state target cleavage rate” value was 0.656 ± 0.089. For GCUCUGGAUACUAUACAACCUACUAUCCUCA, the “pre-steady-state target cleavage rate” value was 1.51 ± 0.11. In the case of GGUCUGAUACUAUACAACCUACUACCUCA, the “pre-steady-state target cleavage rate” value is reported as 1.79 ± 0.1. For GCUCUGCAUACUAUACAACCUACUACCUCA, the “pre-steady-state target cleavage rate” value was 1.96 ± 0.11. For GGACUGGAUGCUAUACAACCUACUACCUCA, the “pre-steady-state target cleavage rate” value was 1.82 ± 0.15. In the case of GGAGUGGAUACUAUACAACCUACUCACCUCA, the “pre-steady-state target cleavage rate” value is reported as 0.793 ± 0.088. GGAGUGGAGACUAUACAACCUACUACCUCA was tested, and the “pre-steady-state target cleavage rate” value was 1.65 ± 0.099. For GGAGGGGAUACUAUACAACCUACUACCUCA, the “pre-steady-state target cleavage rate” value was 1.51 ± 0.069. With CCUCUGGAUACUAUACAUGGUACUACCUCA the “pre-steady-state target cleavage rate” value was 0.0547 ± 0.0094. In the case of CCUGUGCAUACUAUACAACCUACUACCUCA, the “pre-steady-state target cleavage rate” value is reported as 2.3 ± 0.15. With CCUCUGCUUACUAUACAACCUACUACCUCA the “pre-steady-state target cleavage rate” value was 2.19 ± 0.15. In the case of CCUCUGGAUAAUAUACAACCUACUACCUCA, the “pre-steady-state target cleavage rate” value is reported as 2.06 ± 0.12. For GCAGUGGAUACUAUACAACCUACUACCUCA, the “pre-steady-state target cleavage rate” value was 1.85 ± 0.095. For GCUCUGCAUACUAUACAACCUACUACCACA, the “pre-steady-state target cleavage rate” value was 1.98 ± 0.18. GGUCUGGAUACUAUCCAACCUACUACCUCA was tested, and the “pre-steady-state target cleavage rate” value was 1.96 ± 0.14. In the case of CCUCUGGUUACUAUACAACCUACUACCACA, the “pre-steady-state target cleavage rate” value is reported as 1.79 ± 0.14. With GGAGUGGAUACUACACAACCUACUACCUCA the “pre-steady-state target cleavage rate” value was 1.71 ± 0.097. With CCUCUGGAUACUAUACAACCUACUACUUCA the “pre-steady-state target cleavage rate” value was 2.32 ± 0.16. GGUCUGGAAACUAUACAACCAACUACCUCA was tested, and the “pre-steady-state target cleavage rate” value was 0.138 ± 0.015. CCUCUCGAUACUAUUCAACCUACUACCUCA was tested, and the “pre-steady-state target cleavage rate” value was 2.27 ± 0.15. CCACUGGAUACUAUACAACCUACUACCUCA was tested, and the “pre-steady-state target cleavage rate” value was 1.8 ± 0.11. CCUGUGGAUACUAUACAACCUACAACCUCA was tested, and the “pre-steady-state target cleavage rate” value was 0.383 ± 0.043. In the case of GCUCUGGAUACAUAUACAACCUACUACCUCA, the “pre-steady-state target cleavage rate” value is reported as 1.54 ± 0.083. For GGAGACCUUACAAUACAAGCUACUACCUCA, the “pre-steady-state target cleavage rate” value was 0.258 ± 0.035. In the case of GGAGACCUAUGUAUACAACCUACUCACCUCA, the “pre-steady-state target cleavage rate” value is reported as 0.144 ± 0.027. With CCUCUCGAUACUAUACAACCUACAACCUCA the “pre-steady-state target cleavage rate” value was 1.34 ± 0.077. For GGUCAGGAAACUAUACAACCUACUACCUCA, the “pre-steady-state target cleavage rate” value was 1.77 ± 0.12. In the case of CCUCUGCAUACUUUACAACCUACUACCUCA, the “pre-steady-state target cleavage rate” value is reported as 2.13 ± 0.15. For GGUCUCGAUACUAAACAACCUACUACCUCA, the “pre-steady-state target cleavage rate” value was 1.68 ± 0.12. With GGUCUGCAUACUAUUCAACCUACUACCUCA the “pre-steady-state target cleavage rate” value was 1.65 ± 0.12. For GGUCUGGAUAGUAUACAUCCUACUACCUCA, the “pre-steady-state target cleavage rate” value was 0.741 ± 0.083. For GCUCUGGAUACUAUUCAACCUACUACCUCA, the “pre-steady-state target cleavage rate” value was 1.87 ± 0.11. CCUCUGGAUACUAUCCAACCUACUACCUCA was tested, and the “pre-steady-state target cleavage rate” value was 2.1 ± 0.14. CCUCUGGAUACUAUAGAACCUACAACCUCA was tested, and the “pre-steady-state target cleavage rate” value was 0.0249 ± 0.007. In the case of GCUCUGGAUACUAUACAACCAACUACCACA, the “pre-steady-state target cleavage rate” value is reported as 0.153 ± 0.018. For CCUCUGGAUACUAUACAGACCUACUACCUCA, the “pre-steady-state target cleavage rate” value was 0.0114 ± 0.0052. With CCUCUGCAUACAAUACAACCUACUACCUCA the “pre-steady-state target cleavage rate” value was 2.02 ± 0.12. In the case of GGAGACCUAUGUAUAGAACCUUCUACCUCA, the “pre-steady-state target cleavage rate” value is reported as 0.0033 ± 0.0012. GGUGUGCAUACUAUACAACCUACUACCUCA was tested, and the “pre-steady-state target cleavage rate” value was 1.73 ± 0.1. For GCUCUCGAUACUAUACAACCUACUACCUCA, the “pre-steady-state target cleavage rate” value was 1.86 ± 0.11. For GGAGACGAUACAAUACAACCUACUACCUCA, the “pre-steady-state target cleavage rate” value was 1.29 ± 0.097. For GGAGUGAUACUAUACAACCUACUACCUCA, the “pre-steady-state target cleavage rate” value was 1.77 ± 0.11.
